This is a sample that favours compounds with a hit; in the whole collection about 5.2% have one here.
Tau FP inhib – blocks human tau fibril formation measured by polarization | P10636 | K18 P301L tau heparin fibrillization, Alexa594 FP, 6 h | Potency, µM (top dose mostly 57.7 µM), usual class: inhibitors | hit rate 0.39% among 280,000 | AID 1468; note: nearly all actives have a fitted effect of over 55% in size
Target sequence (P10636 561-689 P618L limits assumed): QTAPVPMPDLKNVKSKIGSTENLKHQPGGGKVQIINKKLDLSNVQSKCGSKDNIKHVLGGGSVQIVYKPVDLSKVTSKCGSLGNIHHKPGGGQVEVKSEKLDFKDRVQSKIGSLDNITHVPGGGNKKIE
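FP of Alexa 594-tau after heparin (20 uM) induction. Substrate: human K18 P301L, 15 uM unlabeled, 0.24 uM labeled. Buffer 100 mM sodium acetate pH 7. 6 hr, 37 C.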
Tau fibril ThT – blocks human tau fibril formation measured by thioflavin T. P10636. recombinant tau K18 P301L, heparin-induced fibrillization, ThT fluorescence. Potency, µM (doses to about 57.4 µM), actives largely listed as inhibitors. hit rate 2.1% among 270,000. AID 1460; note: nearly all actives have a fitted effect of over 55% in size
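ThT emission at 510 nm, taken 1 hr after adding 30 uM dye, quantifies aggregates formed when 20 uM heparin acts on human tau K18 P301L for 6 hr at 37 C.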
Sfp inh – Sfp phosphopantetheinyl transferase inhibition; Q9F4F7; Biochemical Sfp PPTase activity, qHTS; Potency, µM, usual class: inhibitors; hit rate 3.5% among 310,000; AID 1490;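 note: the enzyme is Sfp with the accession as filed and its product quenches rhodamine fluorescence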
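Sfp 15 nM + cpd, 15 min RT; start w/ rhodamine-CoA 5 uM, BHQ-2-YbbR 12.5 uM (final); 50 mM Hepes pH 7.6, 10 mM MgCl2, 0.01% NP-40, 0.01% BSA; read 525/598 nm at 0 and 30 min.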
Coupling enz – counter-screen for Giardia aldolase inhibitors: coupling enzyme system | activity change, negative = inhibition, % at 58.2 µM, hits read low | hit rate 0.67% among 290,000 | coupling enzyme system counterscreen, AmpLite Red fluorescence; in the data active = activity change below about -30%
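First, compound is pin-transferred into glyceraldehyde-3-phosphate coupling-enzyme reagent at 57.5 uM final and held 10 min at RT. Next, substrate, coupling system and AmpLite Red are added. After 20 min RT, fluorescence (525/598 nm) is read.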
Tau fluor cs – counter-screen for tau fibril formation inhibitors | Potency, µM (doses to about 57.7 µM) | hit rate 0.93% among 280,000 | tau K18 P301L (four-repeat tau fragment) Alexa594 fluorescence, heparin fibrillization; note: nearly all actives have a fitted effect of over 55% in size
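Human K18 P301L tau (15 uM unlabeled plus 0.24 uM Alexa 594-labeled, final) in 100 mM sodium acetate pH 7 was mixed with compound and 20 uM heparin and incubated 6 hr at 37 C.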
Hits are given with their value; . = inactive; ? = inconclusive; / = no result given; ! = not confirmed by another sample; [ ] = remark or other dose. Unless noted, calls come from the whole dose curve; as a rule, active = well fitted curve in the direction sought with a large enough effect; inconclusive = small, poorly fitted or top-dose-only effect, or another doubt; inactive = no such curve, though single readings can be large; an effect the other way counts as inactive or inconclusive.

SMILES	Tau FP inhib	Tau fibril ThT	Sfp inh	Coupling enz	Tau fluor cs
COc1ccc(NC(=O)CCC(=O)c2cccs2)cc1Cl	/	/	.	.	/
Cn1cc(-c2nc3cnc(N4CCNCC4)nc3n(Cc3ccc(F)cc3)c2=O)c2ccccc21	/	/	20µM	.	/
Oc1ccc(Br)cc1C=Nc1ccc(Cl)cc1	.	.	.	.	.
O=C(O)c1ccc(-n2c(O)c(C=C3N=c4ccccc4=N3)sc2=S)cc1	.	18µM	.	.	?
O=C(O)C(c1ccccc1)N1C(=O)/C(=C\c2ccc(O)c(O)c2)SC1=S (stereo not drawn)	/	/	.	.	/
O=C(CSc1ccccn1)Nc1nonc1[N+](=O)[O-]	/	/	45µM	/	/
CC(C)c1ccc(/C=C/C(=O)n2nnc3ccccc32)cc1	?	20µM	.	.	.
Cc1ccc2c(c1)N(CCCC(=O)NCc1cccc(F)c1)C(=O)CO2	.	.	/	/	.
O=C(NCc1nc(-c2ccc(C(F)(F)F)cc2)no1)Nc1ccc(F)cc1F	.	/	.	.	.
CCOC(=O)CSC1=C(C#N)C(c2ccco2)C(C(=O)Nc2cccc(C(F)(F)F)c2)=C(C)N1 (stereo not drawn)	.	?	.	.	.
CCOC(=O)C1CCCN(c2c(C(=O)c3ccc(C)cc3)cnc3ccc(OCC)cc23)C1 (stereo not drawn)	.	.	/	/	.
CCOc1ccc(NC(=S)N(CCc2ccncc2)C(C)C)cc1	.	.	50.1µM	.	.
CCN(CC)C(=O)c1cc([N+](=O)[O-])cc2c1-c1ccc([N+](=O)[O-])cc1C2=C(C#N)C#N	?	32µM	71µM	-34	?
CN1C(=O)/C(=C/c2ccc(-c3ccccc3[N+](=O)[O-])o2)SC1=Nc1ccc(Cl)c(C(=O)O)c1	.	14µM	14µM	.	.
Cc1ccc(CNc2oc(C)nc2C#N)cc1	?	?	.	.	11µM[quencher]
COc1cc2c(cc1OC)CN(C(=O)CN1CCN(S(=O)(=O)c3ccccc3Br)CC1)CC2	/	/	?	.	/
CC(C)OC(=O)Cn1c(-c2ccccc2)c(-c2ccccc2)nnc1=O	/	/	.	.	/
COc1cccc(OCCSc2nc(N)cc(N)n2)c1	.	?	.	.	.
COC(=O)[C@@]1(Cc2ccc(OC)cc2)[C@H]2c3cc(C(=O)N(C)C)n(C)c3C[C@H]2CN1C(=O)c1ccccc1	.	.	.	.	.
O=C1S/C(=C\c2ccc(O)c([N+](=O)[O-])c2)C(=O)N1Cc1cccc([N+](=O)[O-])c1	.	11µM	.	.	?
CCOCCCNC(=O)c1ccc(-n2c(-c3ccccc3)cc3c2CCC(C)C3)cc1 (stereo not drawn)	5µM	.	/	/	?
COC(=O)CC1C(=O)NCCN1C(=S)Nc1cc(C)cc(C)c1 (stereo not drawn)	.	.	.	.	.
CC1CCC(C(C)C)C2=C1C(C#N)(C#N)C(C#N)(C#N)C(c1ccccc1)N2 (stereo not drawn)	.	22µM	?	.	?
Cc1cccc(COc2ccc(-c3cc(C(F)(F)F)n4nc(C)cc4n3)cc2)c1	.	?	/	/	.
C/C(=N\NC(=O)c1ccccc1F)c1ccc2c(c1)Nc1ccccc1S2	?	2µM	.	.	3.5µM[quencher]
SMILES	Tau FP inhib	Tau fibril ThT	Sfp inh	Coupling enz	Tau fluor cs
CC(=O)c1ccc(Nc2c3ccccc3cc3occc23)cc1	/	/	.	.	/
O=C1c2ccc([N+](=O)[O-])cc2NC(c2ccco2)N1/N=C/c1ccco1 (stereo not drawn)	.	13µM	?	.	?
Cc1nc2ccc([N+](=O)[O-])cc2nc1C	.	.	.	.	.
Cc1ccccc1NC(=O)Cn1nnc(C(=O)NCc2cccs2)c1N	.	.	/	/	.
S=c1[nH]nc(-c2cc(-c3ccco3)[nH]n2)n1-c1ccccc1Cl	?	20µM	28µM	.	?
COC(=O)C(CC(=O)c1ccc(C)cc1)n1nc(C)cc1C (stereo not drawn)	/	/	.	.	/
Cc1cccc(N2C(=O)CSC23C(=O)N(Cc2cccc(C(F)(F)F)c2)c2ccccc23)c1 (stereo not drawn)	.	.	/	/	.
O=C(CNCC1CCCCC1)Nc1ccc(N2CCCCC2)cc1	.	.	?	.	.
O=C(Nc1cccs1)Nc1cc(C(F)(F)F)ccc1Cl	.	.	/	/	6.3µM[quencher]
Cc1cc(Cl)ccc1OCCCC(=O)N1CCOCC1	.	.	.	.	.
O=c1cc(O)c(-c2ccccc2Cl)c(Cl)[nH]1	.	.	89µM	.	.
CCCN1C(=O)/C(=C/c2c(N3CCNC(=O)C3CC(=O)OC)nc3c(C)cccn3c2=O)SC1=S (stereo not drawn)	.	5.6µM	.	.	.
CCc1nc2ccc(C(=O)NCCc3ccco3)cc2nc1CC	/	/	.	.	/
O=[N+]([O-])c1cccc(-c2csc(N/N=C/c3cccc(O)c3)n2)c1	.	6.3µM	50µM	.	7.9µM[quencher]
CCOc1ccccc1CNC(=O)c1cnc2sc(N(CC)CC)nn2c1=O	.	.	/	/	.
O=C1NN(c2ccccc2)C(=O)/C1=C/c1ccc(-c2ccc(C(=O)O)cc2)o1	/	/	.	.	/
Cc1cc(C)c2[nH]c(=O)c(C(c3nnnn3CC3CCCO3)N3CCCC(C)C3)cc2c1 (stereo not drawn)	?	32µM	22µM	.	.
CC(C)CCNC(=O)Cn1cc(S(=O)(=O)Cc2ccc(F)cc2)c2ccccc21	.	.	/	/	.
Cc1cc(C)nc(SCc2ccc(Cl)cc2)n1	/	/	.	.	/
CC(=O)c1c(C)oc(C)c1CSCc1ccc(C(=O)O)o1	?	?	45µM	.	.
CCCCC(=O)N/N=C/c1ccc(Sc2cccc3cccnc23)o1	.	.	35µM	-35	?
COc1ccc(/C=N/NC(=O)c2ccc3ccccc3c2)cc1OS(=O)(=O)c1ccc(NC(C)=O)cc1	13µM	.	.	.	?
Cc1ccc(CN(C)C(=O)CCc2nc3sc4c(c3c(=O)[nH]2)CCCC4)o1	/	/	50µM	.	/
NC(N)=NS(=O)(=O)c1ccc(NC(=S)NC(=O)c2ccccc2)cc1	.	/	50µM	.	.
O=C(Nc1ccc(Cl)cc1)C1CCN(c2nc3ccccc3n3cccc23)CC1	.	.	/	/	?
SMILES	Tau FP inhib	Tau fibril ThT	Sfp inh	Coupling enz	Tau fluor cs
O=C(CNc1cccc2ccccc12)N/N=C/C(Br)=C/c1ccccc1	.	?	.	.	14µM[quencher]
Cc1ccc(-c2nc3ccccc3n2C)o1	.	?	35µM	.	.
COc1cccc(C2C(C(=O)Nc3ccccc3)=C(C)Nc3nc(-c4ccccc4)nn32)c1 (stereo not drawn)	.	.	/	/	?
O=C1NCN(c2ccccc2)C12CCN(CCCC(c1ccc(F)cc1)c1ccc(F)cc1)CC2	?	?	79µM!	.	?
Cc1cc2cc(C(c3nnnn3Cc3ccccc3)N3CCc4ccccc43)c(=O)[nH]c2cc1C (stereo not drawn)	?	16µM	35µM	-45	.
Cc1c(C(=O)NCCO)[n+](=O)c2ccccc2n1[O-]	/	/	.	/	/
O=C(O)CCCN1C(=O)/C(=C/C=C/c2ccco2)SC1=S	?	3.2µM	.	.	.
O=C(Nc1nnc(-c2ccncc2)o1)c1cccc(N2C(=O)CCC2=O)c1	.	.	56µM	.	.

Assay outcomes deposited in PubChem by National Center for Advancing Translational Sciences (NCATS).
